# High-throughput results (PubChem)
# PrP UTR inh: inhibition of PrP 5' UTR reporter expression; cell-based PrP 5' UTR mRNA reporter, plate reader; 340,000 compounds, 0.35% hits; inhibition, % (concentration not given with the values); AID 488862; in the data active = inhibition above about 52%; note: 0 = median of the neutral control wells
# BJeLR viability: BJeLR cell viability loss; BJeLR (HRASV12) viability, CellTiter-Glo ATP luminescence, 48 h; inhibition, % (concentration not given with the values); 300,000 compounds, 0.17% hits; in the data active = inhibition above about 50%
# PfHsp40 yeast: restores yeast growth despite PfHsp40 toxicity; AID 504582; S. cerevisiae expressing PfHsp40, growth rescue, ATP luminescence; 340,000 compounds, 0.68% hits; growth rescue, % at 12.5 µM; in the data active = growth rescue above about 28%, passing the limit was not always enough;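 note: yeast W303a lacking pdr1 and pdr3 grown in galactose medium; growth measured after three days at 30 °C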
# MazEF act: activators of E. coli MazEF toxin-antitoxin RNase; P0AE70; FAM/BHQ RNA-DNA oligo cleavage fluorescence, 5 h; 350,000 compounds, 0.32% hits; activation, % at 20 µM; in the data active = activation above about 50%
# DUSP3 inh: blocks human VHR1 dual specificity phosphatase; P51452; recombinant VHR phosphatase, pNPP absorbance; inhibition, % at 13.3 µM; 290,000 compounds, 0.52% hits; AID 1654; in the data active = inhibition above about 50%
# PrPC TRFRET: cell surface PrPC inhibition, primary TR-FRET screen; P04156; TR-FRET read-out; inhibition, % at 13.8 µM; 370,000 compounds, 0.43% hits; in the data active = inhibition above about 24%; note: 0% = median of the test wells and 100% = reference compound wells
# PrPC TRFRET cf: confirmation of inhibitors of cell surface human prion protein | inhibition, % at 13.8 µM | shares compounds with PrPC TRFRET | cell surface PrPC level, TR-FRET | 1,500 compounds, 65% hits; in the data active = inhibition above about 25%
# LD9 cytotox: counter-screen for PrPc inhibitors: cytotoxicity in LD9 cells; shares compounds with PrPC TRFRET; inhibition, % at 13.8 µM; 1,500 compounds, 29% hits; luminescence viability; in the data active = inhibition above about 9.5%
# The depositor's hits bear a star; . = no result shown. Only some compounds are listed: those with a hit (about 2.1% of all), similar ones and a draw of the others.
SMILES,PrP UTR inh,BJeLR viability,PfHsp40 yeast,MazEF act,DUSP3 inh,PrPC TRFRET,PrPC TRFRET cf,LD9 cytotox
COC(=O)c1cc2c(c3c4ccccc4n(S(=O)(=O)c4ccccc4)c13)C(=O)N(C)C2,.,.,.,.,.,-1,.,.
CCOC(=O)C1(Cc2ccc(Cl)cc2)CCN(C(C)Cc2ccc(O)c(OC)c2)CC1 (configuration not stated),-4,11,1,10,-12,2,.,.
CN(c1ccccc1)S(=O)(=O)c1cccc(C(=O)Nc2nccs2)c1,-14,-5,-2,-33,18,26*,0,4
COc1ccc(NC(=O)c2sc(=O)n(Cc3ccc(F)c(Cl)c3)c2C)cc1OC,.,.,.,.,.,30*,17,0
Cc1cc(C)c(S(=O)(=O)Nc2cccc(S(=O)(=O)N3CCOCC3)c2)c(C)c1,-11,0,-1,2,-28,27*,18,-10
CCOC(=O)C1=CCC(c2ccc(CC)cc2)N(S(=O)(=O)c2ccc(C)cc2)C1 (configuration not stated),.,.,.,.,.,2,.,.
CCCCCCn1c(=O)n2n(c1=O)C[C@]1(OC(=O)Nc3cccs3)CN(S(=O)(=O)c3ccc(C)cc3)C[C@]1(O)C2,.,.,.,9,.,25*,5,0
O=C(O)c1cc(N/N=C/c2ccc3c(c2)OCO3)ccc1Cl,-53,-8,-1,8,13,-4,.,.
COc1ccc(S(=O)(=O)N2CCOC23CCN(C(=O)c2ccc(Cl)cc2Cl)CC3)cc1,-16,11,2,-1,-20,53*,47*,2
COc1cc2c(cc1CN1CCN(C(=O)c3cc(OC)c(OC)c(OC)c3)CC1)OCO2,-106,-4,-1,-17,-13,-5,.,.
CCC(C)N(CCNC(=O)c1ccc2c(c1)NC(=O)c1ccccc1S2)C1CCCCC1 (configuration not stated),3,2,0,9,-17,-8,.,.
COc1cc2nc(C3CCC3)n(NC(=O)c3ccco3)c(=O)c2cc1OC,-2,35,0,7,-27,41*,37*,-5
COc1ccc(NS(=O)(=O)c2ccc3c(c2)[C@H]2C=CC[C@H]2[C@@H](c2ccc(C(=O)O)cc2)N3)cc1,-15,6,0,-18,-4,-15,.,.
COc1ccc(-c2nc3c(C)cc(Br)cn3c2CC(C)(C)C)cc1OC,.,.,.,.,.,42*,52*,-4
COc1nc(Cl)cn(-c2ccc(C)cc2)c1=O,-40,-10,-1,-4,5,-13,.,.
N#C/C(=C\c1ccccc1[N+](=O)[O-])c1nc(C2CC2)cs1,-82,-2,4,-5,3,-26,.,.
Cc1cccn2cc(COc3cccc([N+](=O)[O-])c3)nc12,-26,7,0,3,25,-14,.,.
COc1c(F)cc2[nH]c3c(c2c1F)CCNC3=O,-2,-2,0,1,.,30*,6,-5
O=C1c2ccccc2C(c2nnnn2-c2ccc3c(c2)OCCO3)N1Cc1ccco1 (configuration not stated),.,.,.,.,.,2,.,.
CCC1CCCCN1S(=O)(=O)c1ccc(NC(=O)c2nc(S(C)(=O)=O)ncc2Cl)cc1 (configuration not stated),-12,-7,-1,6,2,79*,83*,97*
C=CCN(C)C(C#CCCCC)c1ccccc1 (configuration not stated),.,.,.,.,.,-4,.,.
Cc1ccc(CSC(Nc2ccc(F)cc2)=C(C#N)C#N)cc1,-15,42,0,0,-12,33*,36*,25*
COc1ccccc1OCC(=O)OC/C(O)=C(\C#N)c1nc2ccccc2[nH]1,-27,-6,0,-1,8,31*,54*,64*
O=C(OCC#CCSc1nnc(-c2cccc3ccccc23)o1)c1cnc[nH]1,-5,.,1,2,.,-9,.,.
CCOc1ccc(NC(=O)C2CCCN(S(=O)(=O)c3ccc4c(c3)C(C)(C)C(=O)N4C)C2)cc1 (configuration not stated),.,.,.,.,.,39*,33*,-4
SMILES,PrP UTR inh,BJeLR viability,PfHsp40 yeast,MazEF act,DUSP3 inh,PrPC TRFRET,PrPC TRFRET cf,LD9 cytotox
C#CC(c1ccccc1)(c1ccccc1)n1ccnc1,.,.,.,4,.,-6,.,.
CCc1cccc(NC(=O)c2cc(S(=O)(=O)N(C)C)ccc2N2CCCC2)c1,-4,-9,0,6,15,30*,36*,-4
O=C(CSc1ncnc2ccccc12)NCc1ccco1,-1,3,-1,-2,38,76*,77*,-1
COc1ccc(C(=O)C2CCN(c3ncnc4sccc34)CC2)cc1,.,.,.,.,.,12,.,.
N#C/C(=C(/O)COC(=O)CSc1ccc(Cl)cc1)c1nc2ccccc2[nH]1,-13,3,-2,23,33,27*,36*,63*
CN(C(=O)COC(=O)c1ccc(S(=O)(=O)N2CCCCCC2)cc1)c1ccccc1,.,.,.,1,.,5,.,.
O=C1NC[C@H](CCCCN2C[C@H](Cc3ccc(O)cc3)N(CC3CCCCC3)C(=O)C2=O)N(CC2CCCCC2)C1=O,.,.,.,.,.,25*,24,-1
CNNC(=S)Nc1cccc(C(F)(F)F)c1,.,0,.,8,27,62*,-1,-6
CCC(=O)N1N=C(c2cccs2)CC1c1ccc(C)cc1 (configuration not stated),0,11,0,15,-2,0,.,.
CC(=O)Nc1sc2c(c1-c1nc3ccccc3s1)CCCN(C(C)C)C2,.,.,.,.,.,38*,30*,33*
CNC(=O)OCc1nc(SSC(C)(C)C)n(C)c1COC(=O)NC,-20,.,-2,2,.,50*,23,92*
COc1ccc(S(=O)(=O)N2CCCCCC2)cc1C(=O)NCCOc1ccc(C)cc1,-18,6,5,-2,.,-1,.,.
Cc1cccc(NC(=S)NCc2ccc3c(c2)cc(C)n3C)c1C,-5,-5,0,12,5,28*,5,1
COc1ccccc1C(=O)N1CCCC(c2nc(-c3cccs3)no2)C1 (configuration not stated),.,.,.,.,.,1,.,.
